The values below come from PubChem BioAssay AID651704 (Broad Institute, 2012).

Molecules are shown by their SMILES. Hit rate of the full screen: of about 350,000 compounds, about 1,600 (0.46%) were called active. Shown is part of a subset that was picked to be rich in actives. Unmarked numbers belong to inactive results.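 Rule for the calls: active = every replicate reaching a set inhibition limit, whatever the replicate mean (cut at about 25% in these data); inconclusive = mean inhibition reaches that limit but some replicates miss it; inactive = the rest.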

In the test the target is Protein AF-9 (Homo sapiens) (UniProt P42568). The test can be described thus: inhibitors of AF4 peptide binding to AF9, primary screen, biochemical, AlphaScreen, biotin-AF4 peptide, FLAG-AF9, single point (AID 651704).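 Note: 0% = plate neutral control median and 100% = total signal loss.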 The following applies: at 10 µM, active compounds read high.
Chain of Protein AF-9 (Homo sapiens) (P42568 whole entry, looked up): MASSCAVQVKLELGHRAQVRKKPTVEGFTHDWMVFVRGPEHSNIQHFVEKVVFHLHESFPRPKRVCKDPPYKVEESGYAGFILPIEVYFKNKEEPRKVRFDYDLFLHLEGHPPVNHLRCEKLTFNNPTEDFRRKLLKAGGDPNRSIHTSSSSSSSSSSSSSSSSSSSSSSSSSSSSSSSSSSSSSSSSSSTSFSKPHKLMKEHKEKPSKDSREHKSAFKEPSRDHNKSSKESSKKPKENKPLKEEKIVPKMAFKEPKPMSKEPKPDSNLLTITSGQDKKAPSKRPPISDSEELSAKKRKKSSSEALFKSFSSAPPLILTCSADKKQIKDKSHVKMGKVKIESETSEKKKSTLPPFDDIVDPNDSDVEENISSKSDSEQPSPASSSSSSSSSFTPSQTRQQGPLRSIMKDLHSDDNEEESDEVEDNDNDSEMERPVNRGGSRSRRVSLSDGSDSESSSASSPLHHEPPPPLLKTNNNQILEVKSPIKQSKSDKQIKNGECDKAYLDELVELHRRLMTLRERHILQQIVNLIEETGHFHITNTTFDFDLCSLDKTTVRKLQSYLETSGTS
The inhibition is the relative decrease from the control value, in per cent. For `O=C(O)COc1ccccc1/C=C1\C(=O)NC(=O)N(CCC2=CCCCC2)C1=O`, the inhibition is 51.4% (active).

As for `O=C(NC[C@@H]1CC[C@H]2NC[C@H]2O1)C1CCCC1`, the inhibition was -2.73%.

Consider `O=C1NC(=O)N(CCc2ccc(F)cc2)C(=O)/C1=C/C=C/c1ccccc1`, for which the inhibition was 7.75%.

Take `O=C1NCN(c2ccccc2)C12CCN(C(c1cccs1)c1nnnn1C1CCCCC1)CC2` (stereo not given): the inhibition was 8.26%.

As for `O=C(O)[C@@H]1[C@@H](CO)[C@@H]2Cn3c(ccc(-c4ccccc4F)c3=O)[C@H]1N2C(=O)c1cccnc1`, the inhibition was 1.92%.

For `Cc1cc2ccccn2c1C(C[N+](=O)[O-])c1c(F)cccc1Cl` (stereo not given), the inhibition is 25.5% (active).

`Cc1ncoc1C(=O)NCC1=C(c2cccc3ccccc23)C[C@@H]2CC[C@H]1N2Cc1ccco1`: the inhibition was 3.14%.

On to `CC(C)CN1Cc2cc(N3CCCCC3)ccc2-n2nncc2C1`, for which the inhibition was 6.47%.

Regarding `CSCCC(c1nnnn1C(C)(C)C)N1CCC(n2c(=O)[nH]c3ccccc32)CC1` (stereo not given), the inhibition was 14%.

As for `COC(=O)[C@H]1[C@H](CO)[C@H]2Cn3c(ccc(-c4ccccc4F)c3=O)[C@@H]1N2C(=O)C1CCC1`, the inhibition is 1.06%.

With `CCOC(=O)[C@]12Cc3cc(OC)ccc3[C@H]1N(C(C)C)C(=O)c1ccccc12`, the inhibition is -1.49%.

For the compound `O=c1[nH]c2ccccc2n1C1CCN(C(c2ccnc3ccccc23)c2nnnn2Cc2ccccc2)CC1` (stereo not given), the inhibition was -0.349%.

Turning to `CCC1(C)CC(CCNCc2ccc(N(C)C)cc2)(c2ccc(F)cc2)CCO1` (stereo not given), the inhibition is 28.4% (active).

As for `CCOc1cccc(=NC2CCCCC2)c2c(C)[nH]c(C)c12`, the inhibition is 31.5% (active).

As to `COC(=O)C1=C(c2ccc(OCc3ccccc3)cc2)C[C@@H]2CC[C@H]1N2C(=O)NCc1ccc(Cl)cc1`, the inhibition was -0.419%.

`COc1ccc2c(c1)NP(=S)(c1ccccc1)N2` (stereo not given): the inhibition is -0.621%.

In the case of `O=c1[nH]c2ccccc2n1C1CCN(C(c2ccccc2)c2nnnn2Cc2ccccc2)CC1` (stereo not given), the inhibition was 2.84%.

In the case of `C[C@@H]1CN([C@H](C)CO)C(=O)CCCn2cc(nn2)CO[C@@H]1CN(C)C(=O)Oc1cccc2ccccc12`, the inhibition was -0.246%.

As to `O=C1NC(=O)N(Cc2ccco2)C(=O)/C1=C\c1cccn1CCOc1ccccc1`, the inhibition is -1.69%.

For the compound `CCn1cc(CN2CCCC(C(=O)c3cccc(C(F)(F)F)c3)C2)cn1` (stereo not given), the inhibition is 0.062%.
